According to ChEMBL document CHEMBL4888484, “Replenishing the malaria drug discovery pipeline: Screening and hit evaluation of the MMV Hit Generation Library 1 (HGL1) against asexual blood stage Plasmodium falciparum ,using a nano luciferase reporter read-out” (2022):
Hit rate of the full screen: of about 4,800 compounds, about 420 (8.8%) showed an effect of 50% or more. What follows is part of a selection rich in strong results, with near analogues and random picks from the rest.

What follows are compounds tested on Plasmodium falciparum (assay: Confirmatory screen in NF54 nanoGlo assay, in single point, at 2uM, 72h). Details: timepoint 72 hour.
Assay type: functional, Erythrocyte

SMILES | % Inhibition [%]
Cc1nc(Cn2nnc(NC(=O)c3cccc(F)c3)c2C)no1 | 1
Cc1cccc(C)c1NC(=O)c1cc(-c2cccc3ccccc23)[nH]n1 | 2
O=C(COc1ccccc1)N1CC(n2cnnc2C2CC2)C1 | -11
FC(F)(F)c1cnc(N2CCOC3(CCOCC3)CC2)s1 | -2
COc1ccc(-c2nccn3cc(C(=O)NCCN(C)C4CCCCC4)nc23)cc1 | 6
Cc1c(NC(=O)CC(C)(C)CC(=O)N2CCN(c3ccccc3F)CC2)c(=O)n(-c2ccccc2)n1C | 2
CC[C@H]1Cn2c(C(=O)N3CCN(c4ccccn4)CC3)cc3c(Cl)ccc(c32)O1 | -8
Cc1nn(C)c(Cl)c1CNCc1ccc(N2CCCCC2)nc1 | -10
COc1ccc(C)cc1-n1ccc(C(=O)N2CCCc3c(C(N)=O)cccc32)n1 | -11
COCCN(CC1CN(Cc2ccccc2OC)CC1c1ccccc1OC)C(=O)COC (stereo not drawn) | -2
CCNC(=O)C1Cc2ccc(OC)cc2N2CCN(c3ccc(OC)cc3)CC12 (stereo not drawn) | 2
CC(c1ccccc1)N1C(=O)c2ccccc2C1c1c[nH]c2ccccc12 (stereo not drawn) | 23
CN(C)c1ccc(C(=O)N[C@@]2(C)CCS(=O)(=O)C2)cc1 | -6
CCC[C@H](NC(=O)c1ccc(Cl)o1)c1nnn[nH]1 | 6
O=C(COc1ccc(Cl)cc1)N1CC(n2cnnc2C2CC2)C1 | -7
Cc1ccc(S(=O)(=O)N(CC(=O)NC2CCN(C)CC2)c2cccc(Cl)c2)cc1 | -7
COc1cc(C)c2[nH]c3c(c(=O)c2c1)CN(CC(=O)Nc1ccc(F)c(C)c1)CC3 | 14
CC(C)CN1C(=O)CC[C@@H](C(=O)NCCCOC(C)C)[C@@H]1c1cccnc1 | -13
CN1C2(c3ccccc3)C3C(=O)N(c4ccccc4)C(=O)C3C1(c1ccccc1)C1C(=O)N(c3ccccc3)C(=O)C12 (stereo not drawn) | 2
CC(=O)Nc1ccc(-c2cn3c4ccccc4ccc3[n+]2C)cc1 | 76
CCc1ccc(NC(=O)[C@@H]2CCn3c(C(=O)c4ccccc4)ccc32)cc1 | 1
Cc1cncc(C(=O)N2CC(n3cnnc3C)C2)c1 | -19
COc1ccc(N2CCN(Cc3cc(-c4ccc(Cl)cc4)no3)CC2)cc1 | -22
CC(C)N(C)CCOC(=O)c1ccccc1Cl | -1
Cc1ccc(N2C(=O)C[C@]3(CC3(c3ccccc3)c3ccccc3)C2=O)cc1 | 66

SMILES | % Inhibition [%]
COC(=O)[C@]1(C)CN(C(=O)NCc2cc(C#N)ccc2F)C[C@H]1C | 7
CC(=O)N1CCc2cc(-c3ccc(C(=O)NCCC(C)C)cc3)ccc21 | 2
Cc1noc(C)c1CC(=O)Nc1cccc(-c2nnco2)c1 | 3
COC(=O)c1cccc(C#Cc2cccc(NC(=O)c3cnc(C)cn3)c2)c1 | -19
CC(C)c1nc(C2CN(C(=O)Nc3ccc(F)c(Cl)c3)C2)n(C)n1 | 4
Cc1ccc(NC(=O)c2cc3nccc(-c4ccc(F)cc4)n3n2)nc1 | -7
COCCN1CCc2c(C)nc3c(-c4ccc(OC)c(OC)c4)cnn3c21 | 6
CCCCn1nc(NC(=O)c2cc(C3CC3)[nH]n2)cc1C | -2
Cc1cc(NC(=O)c2ccccn2)n(-c2nc3ccccc3o2)n1 | 88
CC(C)(C)c1ccc(-c2cc(C[C@H]3CNCC[C@H]3CC(=O)NCCN3CCOCC3)no2)cc1 | 9
CN(C)Cc1ccc(O)c(CCc2ccccc2)n1 | 29
CN(Cc1ccc(F)cc1Cl)[C@H]1CCc2nnc(C3CCOCC3)n2CC1 | -13
O=C(O)c1nccc(C(F)(F)F)c1Cl | -19
CC(C)(C)OC(=O)N1C[C@@H](O)CC1=O | -11
Cc1nn(C)cc1NC(=O)N[C@H]1CCCC[C@@H]1O | -9
CCCC(=O)N1CCN(c2c(C)n(-c3ccccc3)c(=O)n(C)c2=O)CC1 | 2
O=C(C[C@H]1CCN(C(=O)Nc2ccccc2)C1)NC1CC1 | -6
Oc1nc(N2CCOC3(CCCC3)C2)ncc1F | 51
Cc1c(C2=NO[C@H]3C(=O)N(c4ccc5ccccc5c4)C(=O)[C@@H]23)cnn1C | 0
CC(C)c1cc(C(=O)N2CC3CC4CC3C2C4O)n[nH]1 (stereo not drawn) | 1
CC[C@H]1C(=O)NCCN1C(=O)c1cc(C)n[nH]1 | 7
O=C(Nn1cnc2ccccc2c1=O)c1cnccn1 | 2
CC(C)N(C)CC1CCN(C(=O)c2cc(-c3ccccc3)c(N3CCOCC3)s2)CC1 | -4
Cc1cc(C)c(S(=O)(=O)N2CCC(C)(C(=O)NCc3ccc4c(c3)OCO4)CC2)cc1C | 3
COc1ccc(Cl)cc1NC(=O)Cc1c(C)nc2nc(-c3ccccc3C)nn2c1C | -2

SMILES | % Inhibition [%]
N#CC(c1ccc(Cl)cc1)N1N=C(c2ccccc2)CC1c1ccccc1 (stereo not drawn) | 4
O=C(NCCN1CCCC1)c1ccc2c(c1)OCCO2 | -12
C#CCOCC(O)CN(Cc1c(-c2ccccc2)noc1N1CCC(C)CC1)CC1CCCO1 (stereo not drawn) | -17
CC[C@H](C)NS(=O)(=O)c1cccc(N)c1 | -4
Cc1ccc(-c2noc(CCC(=O)NC[C@H]3CCCO3)n2)c(=O)n1C(C)C | -1
CC1C=CC2C(=O)N(CC(F)(F)F)C(=O)C2C1C(=O)N1CCC(Cc2ccccc2)CC1 (stereo not drawn) | -3
O=C(CNC1=NC(=O)C(c2ccccc2)(c2ccccc2)N1)NCc1ccc(F)cc1 | -1
Cc1ccc(C(=O)N2CC(n3cnnc3C)C2)cc1F | -19
COC1CCCC1NC(=O)Nc1ncc(Br)cc1C (stereo not drawn) | 74
c1cncc(CN2CCN(C3CCCCCC3)CC2)c1 | 3
Cc1cc(CN(C)Cc2nccn2C)ccc1N1CCCCC1 | -1
Cc1cc(NC(=O)C(=O)Nc2cnn(CCC(C)C)c2C)n(C)n1 | -7
COc1ccc(C(=O)N2CC[C@H](CC(=O)N3CCOCC3)C2)cc1 | -9
FCCn1ncnc1CN1CCCCC[C@H]1C1CCCCC1 | 4
CC(C)[C@@H]1CC[C@H](C)C[C@H]1OC(=O)Cn1cc(-c2ccc(Cl)cc2)[n+]2c1CCC2 | 84
Cc1ccc(S(=O)(=O)N2CCCC(=O)c3ccccc32)cc1 | -3
COc1ccc(-c2c[n+](-c3ccc(Cl)cc3)c3n2CCCCC3)cc1 | 60
O=C(c1ccccn1)N1CC(n2cnnc2[C@@H]2CCCO2)C1 | -8
CCc1ccc(C2=Nc3cccnc3N(CC(=O)Nc3c(C)cc(C)cc3C)C(=O)C2)cc1 | -4
O=C(Nc1ccc(C2(c3ccc(NC(=O)c4ccc(F)cc4)cc3)c3ccccc3C(=O)c3ccccc32)cc1)c1ccc(F)cc1 | 67
Cn1nnnc1NC/C=C/c1ccccc1 | -4
NS(=O)(=O)c1ccc(-c2noc(C3(c4cccc(F)c4)CCC3)n2)cc1 | -9
NC(=O)c1ccc(C(F)(F)F)n(CC(=O)N(Cc2ccc(F)cc2)C2CCCCC2)c1=O | -6
Cc1ccc(CN2CCN(C[C@@H](O)Cn3c4ccccc4n4c(=O)cc(C)c(C#N)c34)CC2)c(C)c1 | 89
C[C@H]1CCN(c2nc(-c3ccccn3)nc3c2CCC3)C1 | 91

SMILES | % Inhibition [%]
COc1ccc(-c2cc3n(n2)C[C@@](C)(C(=O)NCc2ccccc2)N(Cc2ccc4c(c2)OCO4)C3=O)cc1 | 63
C=CCN1CCN(c2nccn3nc(-c4ccc(Cl)cc4)cc23)CC1 | -3
Cc1ccc(CC[C@H]2Nc3ccccc3C(c3ccccc3)(c3ccccc3)O2)o1 | 74
COc1cccc(C(=O)C[n+]2cc(-c3ccc(Br)cc3)n(C)c2N)c1 | -3
Cn1cc(C(=O)N2N=CC[C@]2(O)C(F)(F)F)cn1 | 1
Nc1ccc2c(c1)Oc1cc(N)ccc1OCCOCCOCCO2 | -10
N#Cc1ccc(S(=O)(=O)N2C3CCC2CC(O)C3)o1 (stereo not drawn) | -11
CCN(CC)CCCNC(=O)[C@H]1CCCN(c2nc3ccccc3n(Cc3ccccc3)c2=O)C1 | 0
CC1CCC(C)(NC(=O)Nc2ccn(C(C)C)n2)CC1 (stereo not drawn) | -11
CC[C@H]1C[C@@H]1CNC(=O)c1cccc(NC(=O)c2ccco2)c1 | -7
O=C(Nc1ccc(Cl)c(Cl)c1)Nc1ccc(Cl)cc1NC(=O)Nc1ccc(Cl)c(Cl)c1 | 65
CCOc1cc(C(=O)Nc2ccc3nc4c(c(Nc5ccc(OC)c(OC)c5)c3c2)CCCC4)cc(OCC)c1OCC | 96
COc1ccccc1[C@H]1CC(O)=Nc2c1ncn2-c1cc(F)cc(F)c1 | -4
Cc1cccc(Oc2nc3ccccc3n3c(=O)n(CC(=O)NCc4ccc(Cl)cc4)nc23)c1C | -10
COc1cc(OC)cc(C(=O)Nc2ccc3nc(N4CCC(C)CC4)cc(C)c3c2)c1 | 47
Cc1ccc(COc2cccc(CNC3CC3)c2)cc1 | -7
COc1cc(C(=O)NC2CCCCC2)cc2occc12 | -8
COc1cc2c(cc1OC)[C@@H](NC(=O)c1cnc(C3(C)OCCO3)s1)CCCC2 | 50
CCCC[C@H](Oc1ccc(C(C)(C)CC)cc1C(C)(C)CC)C(=O)Nc1ccc(NC(=O)C(F)(F)C(F)(F)C(F)(F)F)c(O)c1 | 30
O=C(C[C@H]1CCN(C(=O)c2cc(F)ccc2F)C1)NC1CC1 | -2
COc1cc(Cl)c(C)cc1NC(=O)c1cc(=O)n(-c2ccc(C)cc2)[nH]1 | -8
CC1CC(C(=O)Nc2[nH]c(=O)ncc2F)CC(C)(C)C1 (stereo not drawn) | 92
COc1ccc(-n2nc(C)c3c2NC(=O)C[C@@H]3c2ccc3c(c2)OCO3)cc1 | -5
